# Laboratory results as given in PubChem BioAssay AID1259240 (Keith Lab, Institute of Cancer Science, University of …, 2017).
# Calls of active or inactive are those of the source. Rule as the data show it: active = fold change mostly below about -2 (no sharp cut-off); inactive = mostly above about -1.8.
# Test: modulation of TERT promoter-driven luciferase – cell-based, luciferase reporter, human, primary screen (AID 1259240)
# Details: A2780 TERT promoter luciferase reporter, 16 h; at 20 µM, fold versus average of vehicle-only wells
row,Compound,fold change
1,Cc1cc2c(cc1C)NC(c1nc3ccccc3[nH]1)C1=C(CC(C)(C)CC1=O)N2 (stereo not drawn),-1.29 (inactive)
2,CCc1nccn1S(=O)(=O)c1ccc(OC)c(OC)c1,-2.54 (active)
3,Cc1[nH]nc2c1C(c1ccc(O)cc1)NC2=O (stereo not drawn),-1.14 (inactive)
4,O=C(CSc1nc(-c2ccco2)cc(C(F)(F)F)n1)N1CCSCC1,-1.96 (inactive)
5,Cc1ccc2nc(NCc3ccc(F)cc3)c3nncn3c2c1,1.08 (inactive)
6,COC(=O)CCn1nc(-c2ccc(Cl)cc2)c2ccccc2c1=O,-1.07 (inactive)
7,CCOC(=O)N1CCN(c2c(NCCCOC)c(=O)c2=O)CC1,1.11 (inactive)
8,COc1ccc2cc3c(N)nn(C(=O)CSc4ccncc4)c3nc2c1,-1.05 (inactive)
9,CC1CCCCC1NC(=O)CN(C)S(=O)(=O)c1ccc2c(c1)CCC(=O)N2 (stereo not drawn),1.04 (inactive)
10,Cc1cc(NC(=O)CSc2ncnc3ccccc23)no1,1.35 (inactive)
11,CC1CCCCC1NC(=O)c1cc2c(s1)-c1ccccc1OC2 (stereo not drawn),-2.96 (active)
12,CC1CCCC(C)N1C(=O)CN1C(=O)COc2ccc(S(=O)(=O)N3CCCCCC3)cc21 (stereo not drawn),-1.25 (inactive)
13,COc1ccc(CCn2c(=O)c3cccnc3n(CC#N)c2=O)cc1OC,1.04 (inactive)
14,COc1ccc(C2C3C(=O)N(C(C)C)C(=O)C3ON2c2ccc(Cl)cc2)cc1 (stereo not drawn),-1.62 (inactive)
15,O=c1oc2cc(O)ccc2cc1S(=O)(=O)c1ccccc1,-1.16 (inactive)
16,COc1cc2c(c(OC)c1OC)C(c1cccnc1)CC(=O)N2 (stereo not drawn),-1.07 (inactive)
17,O=C(O)CN1C(=O)/C(=C/c2ccc(SCc3ccccc3)o2)SC1=S,1.04 (inactive)
18,COc1ccc(-c2n[nH]c3c2C(c2ccccc2)NC3=O)cc1 (stereo not drawn),-1.24 (inactive)
19,Cc1cc(C(=O)O)ccc1-n1c(C)cc(C=C2C(=O)c3ccccc3C2=O)c1C,-2.23 (active)
20,COc1ccc(S(=O)(=O)NC(C)(C)C)cc1-c1nnc2c3ccccc3c(C)nn12,-1.62 (inactive)
21,O=c1c(O)c(-c2ccc3c(c2)OCO3)oc2ccccc12,1 (inactive)
22,Cc1ccc2c(C)nc(NC3=NCN(CCN4CCOCC4)CN3)nc2c1,1.05 (inactive)
23,CC1CCOC2(O1)C(=O)N(CN1CCN(c3cccc(Cl)c3)CC1)c1ccccc12 (stereo not drawn),-1.15 (inactive)
